# Test results from the supplement of paper PMC6555819.
# How the values were obtained:
# Test in all cases: PBM binding z-score (relative to random genomic background probes); higher = stronger binding; sequences stand for … in GC…GCGATTGACAGCGTAGAATGAAGG
# [1] = test system: RARb homodimer (NR concentration 270 nM)
# Outline: (§1)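 The probes on custom Agilent 4×180K protein-binding microarrays were double-stranded, with 34-nt variable regions bearing direct-repeat seeds, single-nucleotide variants, half-site ablations and random human genomic background sequences. Incubation lasted 1 h with ligand-free nuclear receptor dimers in PBS pH 7.4, 2% milk, 0.02% Triton X-100, 1 mM DTT, 0.2 mg/mL BSA and 0.4 mg/ml salmon testes DNA. Antibodies against each partner (one per run) detected bound dimers, and fluorescence scans were regression-normalized. Binding z-scores take the random background probes as reference.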
# [2] = test system: RARg:RXRa (NR concentration 270 nM, RXRa partner concentration 90 nM)
# Outline: as §1
# [3] = test system: RARg homodimer (NR concentration 270 nM)
# Outline: as §1
# [4] = test system: RXRa DBDmut IVT, anti-RXR (DBD mutation: RXRa K156A/R161A, NR concentration 90 nM)
# Outline: as §1
# [5] = test system: RXRa homodimer (NR concentration 180 nM)
# Outline: as §1
# [6] = test system: THRa:RXRa (NR concentration 90 nM, RXRa partner concentration 90 nM)
# Outline: as §1
# [7] = test system: THRa homodimer (NR concentration 90 nM)
# Outline: as §1
# [8] = test system: VDR:RXRa (NR concentration 270 nM, RXRa partner concentration 90 nM)
# Outline: as §1
# [9] = test system: VDR homodimer (NR concentration 270 nM)
# Outline: as §1
Sequence,PBM binding z-score [1],PBM binding z-score [2],PBM binding z-score [3],PBM binding z-score [4],PBM binding z-score [5],PBM binding z-score [6],PBM binding z-score [7],PBM binding z-score [8],PBM binding z-score [9]
TGAATGAGGTTATAAGATCGGGGAACGTTGCAAA,0.0926,1.17,0.891,0.942,1.77,1.76,0.158,0.904,0.395
TAGCCTAGGTCATCGGGCCAGTATAGTACGCATC,3.22,4.32,4.38,0.957,3.29,2.96,1.16,2.24,0.811
GTTGCTAGGTCAACTGATGGTCAGCTAAAGCTCG,3.54,5.4,5.9,1.48,3.11,3.09,1.46,2.05,0.164
CGTCAAAATTCAACTAAGGTAACGTAAAGCACGC,0.445,0.33,0.586,0.407,0.529,2.94,1.75,0.298,0.233
CCAGACAGGTGAAAGGTAGCTCAGTCTGGTACGC,0.293,0.352,0.242,-0.0776,1.07,0.0213,-0.421,-0.089,0.118
CCGACTGGGGCTAAGGTTACCATACTCAGTACGA,1.12,0.783,0.678,0.382,0.902,2.39,1.68,0.0865,0.443
ACAGACAGGTGAGTGAAGGAAACTCAGCTGGACG,-0.566,-0.0497,0.189,-0.324,0.249,-0.366,-0.967,-0.816,-0.21
ATCTCTAGGTAACAAGCTCAGTGAAAGAGAGGAC,0.444,0.352,0.494,-0.305,0.272,1,0.56,0.159,-0.048
CCTCGGAGGACAGAACGTCAGAGCTGTCCGCTTT,-0.587,-0.462,-0.0228,-0.411,-1.12,-0.532,-0.473,-0.754,-0.816
ATCGAAAGGTCGAGGAGAGTATAGAGAAAGGGAA,2.25,4.13,3.86,0.539,4.21,1.94,-0.151,2.64,0.103
TAGCCTAGGTCAGATCGGTCCAGTATACGCTATA,1.89,2.06,3.2,-0.21,1.2,2.97,0.0173,2.18,0.23
CAAACTAGGTCACAGACGTCAAAGTCCGTGCGTA,3.28,4.49,5.14,1.98,3.61,3.32,1.23,3.26,0.686
ATCGACAGGTCGAAGGTGAGTATACCCACCCGAA,0.661,1.8,1.51,-0.283,2.37,0.716,-0.432,0.627,-0.198
CCGACTGGGGCATAAGGTTAGCATAAGCCAGCCC,1.26,0.672,0.69,-0.721,0.224,1.01,0.298,-0.409,-0.543
CCTCGCAGGACAGAAGGTCAGAGCTGTCCGCTTT,3.34,2.74,2.61,0.371,1.74,1.58,0.0874,0.93,0.0556
GCGACTGGGGCAGCAGCAGGTTACCATAACTTAA,0.746,0.167,0.234,-0.331,-0.00155,0.651,-0.162,-0.465,-0.595
CGAACGACGGCATGAGTTGATAGCAAATGCCGAT,-1.1,-0.397,-0.191,-0.218,-0.57,-0.799,-1.12,-0.72,-0.0876
GCGACTGGGGCATCAGCAGGTTACTATAACTTAA,0.782,0.807,0.379,0.136,0.331,0.816,0.104,0.0645,0.0737
CCGACTGGTGCAGAAAGGTTACCATACCATCCGG,1.73,1.16,0.812,-0.6,1.61,0.935,-0.35,0.685,-0.229
TCTCGGAGGAAACGAAGGTCAGAGCTTTCCAGAG,2.69,1.88,1.53,-0.239,1.5,1.38,-0.547,0.66,-0.0279
TCTATTAGTTGATCAGGGCAACCGAAACAGCGGA,0.681,0.484,0.555,1.15,0.519,0.815,0.591,0.669,0.203
CTACCAAGGTGAACAAGTTCGTTGATTACTATTC,1.3,0.877,1.02,2.17,0.747,1.9,0.959,6.15,3.6
ATCGATAGGTCGTGAGGTGAGTATACAGAAAGGC,1.39,2.16,1.84,0.0211,2.15,2.47,1.33,1.08,0.361
AGAATGAGGTTATACGTATATCAGGGAAGAAAGT,0.94,1.77,1.35,1.42,2.34,2.5,0.645,1.69,0.832
TCTTGTAGATCAACAGGCGGTTAAGAAAGATCGA,-0.586,0.0814,-0.187,0.904,0.0872,-0.136,-0.273,0.345,-0.602
CCTAGCAGGCCATTCTGGGTCACTCAAGGCTTGA,2.48,1.3,1.75,0.405,1.14,4.1,0.668,1.04,0.435

Sequence,PBM binding z-score [1],PBM binding z-score [2],PBM binding z-score [3],PBM binding z-score [4],PBM binding z-score [5],PBM binding z-score [6],PBM binding z-score [7],PBM binding z-score [8],PBM binding z-score [9]
ATCTCTAGGTAAAGATAGTTCAGAGAATGCAAAT,0.692,0.65,0.767,-0.136,0.482,0.724,0.0734,0.478,0.51
CATACAGGGTCAGCTAGGCCTGAGTAGGGACGGC,2.93,4.26,4.49,1.02,4.15,2.71,0.977,2.61,0.628
ATCTCTAGGTAACCAAGCTCAGTGAATGCCGAAC,-0.00643,0.122,-0.0382,-0.17,-0.107,0.646,0.537,-0.169,0.149
ACTAGTTGGACAGCTGAGGTCACACACAATTCGG,4.06,3.66,3.43,1.09,3.85,4.57,4.93,3.85,2.99
TCATATAGGTAAAGGCTAGGTGAAAGTCCGATCT,0.981,0.769,0.425,1.27,0.971,1.3,0.205,0.546,0.0425
CAAACTAGGTCAAGGTCAAAGTGGGTTTGTGCCA,5.23,5.95,6.67,3.05,5.78,4.34,3.93,5.74,5.14
TCTAGCAGGCCAGATGGTCACTCAAGAGGTACGG,0.18,0.0724,0.0188,-0.141,-0.0633,-0.597,-0.77,-0.443,-1.21
ACAGACAGGTGAGTGAAGGCAACTCAGCTGGACG,-0.0202,0.0165,0.418,-0.43,0.192,0.383,-0.689,-0.535,-0.742
CCGACTGGGCCATAAGGTTACCATAAGCCAGCCC,1.25,0.915,0.48,-0.727,0.767,2,1.52,0.0236,-0.224
CCTACTTGGCCACGAAAGGTCATTGATTCAGTGA,4.61,4.77,4.41,1.36,5.16,3.44,1.3,4.14,2.78
CCGACTGGGGGAAGGTTACCATAACGCACAGCCA,0.998,1.06,1.02,-0.37,1.02,1.1,0.107,0.558,0.178
TCTAGTTGGTCACGGACGTCACACACGACGGGTA,1.04,1.2,1.55,0.677,0.866,0.233,-0.0119,0.743,0.188
CCTAGCAGACCAGGGTCACTCAAGCATTTCGCTT,2.68,2.86,1.84,0.63,3.24,2.75,0.798,2.69,1.37
CGTCCAAGATCATAGGAGGTCAGTGAAGACAGAT,3.26,2.22,2.22,0.36,2.03,3.98,0.538,2.63,1.21
AGAACGAGGGCACGCTGAGATGATAGCAGAGTAG,1.2,1.91,2.21,1.8,1.41,1.48,-0.0737,0.702,0.452
CAAACTAGGTCAGGGTCAAAGTCGGTTTGTGCCA,4.45,5.19,5.4,2.77,5.47,3.89,2.25,4.97,4.18
ACTAGCAGGCCAAGTTTGGGTAACTCAAACAAAG,-0.346,-0.166,0.104,-0.417,-0.603,0.525,-0.513,-0.517,-0.292
ATCGAAAGGTCGAAGGTGAGTGTACCCACCCGAA,2.58,4.02,3.37,0.847,5.11,2.3,0.0687,3.05,0.737
CGGACTGGGGCAAGGTTACCATAACGCACAGCCA,1.45,1.34,1.4,-0.765,1.28,1.48,0.546,0.267,0.0512
CCTTACGGGTCACTCCAGGTGATAGCATCGGAGT,2.96,4.43,4.29,1.6,4.45,4.81,0.559,3.34,1.16
ATCTCTAGGTAAGACTCAGTTCAGTGACGAACGC,0.735,0.464,0.443,0.676,0.364,0.824,0.878,0.924,1.74
ATCGAAAGGTCGGAGGTGAGTATACCCACCCGAA,2.03,3.26,3,0.388,3.28,1.77,-0.0288,1.75,0.152
CCTAGTTGGTCAGGAGGTCACACCCCGGATATGA,4.41,5.03,4.13,0.124,4.77,3.74,2.36,3.82,2.96
ATCTCTAGGTAAAAGTTCAGTGAATCCCGAGGAT,2.42,1.68,2.06,0.516,1.54,1.24,0.375,1.31,1.7
TCTAGCAGGCCAGAGGGTTACTCAAGAGGTACGG,-0.00314,0.101,0.0155,-0.179,0.47,-0.0959,-1.11,-0.176,-0.658
CCTGGTTGGTCAAGGTCACACACGCTATAGGTAC,4.45,4.58,4.71,1.46,4.69,4.36,4.54,4.37,3.51
